# The campaign covered roughly 310,000 compounds. About 2,200 (0.71%) showed an effect of 50% or more. The effect is printed as a negative number. Many of the other results were omitted from the sample, so strong results are more common in it than they were.
# Molecular target: human ether-à-go-go-related gene (hERG) potassium channel (human, UniProt Q12809)
# Assay: primary screen, population patch clamp on CHO cells stably expressing hERG; higher = less effect of the substance
# Sequence of human ether-à-go-go-related gene (hERG) potassium channel (Q12809 whole entry, looked up): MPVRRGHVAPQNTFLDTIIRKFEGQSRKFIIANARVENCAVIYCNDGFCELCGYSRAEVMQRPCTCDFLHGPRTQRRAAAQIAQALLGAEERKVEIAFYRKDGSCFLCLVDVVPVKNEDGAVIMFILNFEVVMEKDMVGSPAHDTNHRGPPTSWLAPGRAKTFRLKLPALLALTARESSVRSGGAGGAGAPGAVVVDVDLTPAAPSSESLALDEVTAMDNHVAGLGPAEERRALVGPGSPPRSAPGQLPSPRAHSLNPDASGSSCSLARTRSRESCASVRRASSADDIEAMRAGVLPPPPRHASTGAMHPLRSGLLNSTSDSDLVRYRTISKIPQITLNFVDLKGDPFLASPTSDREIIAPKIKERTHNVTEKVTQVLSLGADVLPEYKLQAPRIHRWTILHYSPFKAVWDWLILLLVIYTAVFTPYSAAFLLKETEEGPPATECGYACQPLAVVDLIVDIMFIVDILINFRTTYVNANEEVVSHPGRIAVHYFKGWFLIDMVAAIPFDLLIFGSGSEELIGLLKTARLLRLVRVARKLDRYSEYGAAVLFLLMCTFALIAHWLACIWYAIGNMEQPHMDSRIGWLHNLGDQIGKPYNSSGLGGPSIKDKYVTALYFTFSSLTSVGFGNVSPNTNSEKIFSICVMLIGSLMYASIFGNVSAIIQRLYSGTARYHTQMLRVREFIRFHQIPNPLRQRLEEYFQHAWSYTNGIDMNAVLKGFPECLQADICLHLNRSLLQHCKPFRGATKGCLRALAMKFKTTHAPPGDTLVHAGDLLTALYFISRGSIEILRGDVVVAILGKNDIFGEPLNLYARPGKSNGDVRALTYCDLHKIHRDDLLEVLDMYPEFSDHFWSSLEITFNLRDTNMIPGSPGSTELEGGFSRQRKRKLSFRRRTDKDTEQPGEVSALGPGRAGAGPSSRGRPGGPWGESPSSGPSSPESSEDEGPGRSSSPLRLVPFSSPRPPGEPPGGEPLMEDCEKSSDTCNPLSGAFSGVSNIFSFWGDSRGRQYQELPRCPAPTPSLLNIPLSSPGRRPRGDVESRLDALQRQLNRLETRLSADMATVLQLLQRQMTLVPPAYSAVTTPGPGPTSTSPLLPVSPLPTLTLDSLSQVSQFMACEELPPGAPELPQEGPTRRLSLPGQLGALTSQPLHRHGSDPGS
row,Compound,"hERG current change (%, negative = inhibition) at 1uM [%]"
1,COc1ccc(CCNC(=O)C2CCCN(Cc3nc(-c4ccccc4C)oc3C)C2)cc1OC (centres unmarked),-2.12
2,Cn1c(-c2cccc([N+](=O)[O-])c2)cnc1NCc1cccc([N+](=O)[O-])c1.O=C(O)C(=O)O,-28.2
3,CCOC(=O)N1CCN(Cc2nc(N)nc(Nc3ccc(OCC)cc3)n2)CC1,-56
4,Cc1ccc2c(c1)Oc1ccc(NC(=O)CCCl)cc1C(=O)N2,3.94
5,CCOc1cc(N2CCOCC2)c(OCC)cc1NC(=O)Cn1nc(C)c([N+](=O)[O-])c1C,6.15
6,CC(C)Oc1ccc(C(=O)OCC(=O)NCCNC(=O)COC(=O)c2ccc(OC(C)C)cc2)cc1,8.62
7,CCCCN(C)CCN1C(=O)C2C(C(=O)Nc3ccc(Cl)cc3)C3C=CC2(O3)C1C(=O)NC1CCCCC1 (centres unmarked),-60.5
8,Oc1c(Cl)cc(Cl)cc1C=Nc1ccc(N2CCOCC2)cc1,9.19
9,CC(c1ccco1)N(C(=O)COc1ccccc1[N+](=O)[O-])c1ccccn1 (centres unmarked),0.845
10,CCOc1cccc(CN2CCC(n3nccc3NC(=O)c3ccc4c(c3)OCO4)CC2)c1,-1.26
11,O=C(NCC1CCCCC1)c1ccc([N+](=O)[O-])cc1,8.06
12,Cc1ccc(C(=O)N/C(=C/c2ccc(F)cc2)C(=O)NCc2ccncc2)cc1,-78.4
13,COC(=O)c1ccc(C)c(NC(=O)c2ccc(Cl)c([N+](=O)[O-])c2)c1,5.94
14,O=C1C2=C(SCCS2)C(=O)N1c1ccccc1,20.6
15,CCCCCC(=O)Nc1cccc(-c2nc3ncccc3o2)c1,0.93
16,CNC(=S)Nc1ccc(C(N)=O)cc1,10.2
17,Cc1cc(OCCN2CCC(Cc3ccccc3)CC2)ccc1[N+](=O)[O-].O=C(O)C(=O)O,-53.5
18,O=C(c1cc([N+](=O)[O-])ccc1N1CCCCC1)N1CCc2ccccc21,8.63
19,Cc1ccccc1CN(C)CC(=O)Nc1ccccc1-c1ccccc1,-9.53
20,Cc1ccc(C(=O)N/C(=C\c2cccs2)C(=O)N2CCCCCC2)cc1,-19.3
21,COc1cn(-c2ccccc2)nc1C(=O)Nc1ccc(C)cc1Cl,11.4
22,O=C(NC(NC(=S)Nc1ccccc1C(=O)O)C(Cl)(Cl)Cl)c1ccco1 (centres unmarked),5.62
23,O=C(Cn1cnc2ccccc21)Nc1ccc(C(=O)O)cc1.O=C(O)C(=O)O,-52.9

# From publication PMC4336329 (PLoS ONE, 2015)
